JMJD2A Tudor inh – blocks the human JMJD2A Tudor domain. AlphaScreen JMJD2A-Tudor / H3K4me3 peptide binding. Potency, µM (top dose mostly 114 µM), for inactives: at the top dose activity change, negative = inhibition, actives largely listed as inhibitors. actives 4.4% (n = 390,000). AID 504339; further: on the % scale 0 is the no-effect control and ±100 the full control effect; nearly all actives have a fitted effect of over 50% in size
HP1b binding inh – HP1-beta chromodomain-methylated histone interaction inhibition. P83916. AlphaScreen HP1-beta / biotin-H3K9me3 peptide binding. Potency, µM (top dose mostly 114 µM), for inactives: at the top dose activity change, negative = inhibition, most hits filed as inhibitors. actives 0.56% (n = 390,000); further: nearly all actives have a fitted effect of over 70% in size
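AlphaScreen: HP1-beta (50 nM) preformed 30 min with biotin-H3(1-18)K9me3 peptide (50 nM) in PBS pH 7.4, 0.01% Tween-20. Compound added for 30 min at RT, then streptavidin donor/nickel chelate acceptor beads (10 ug/mL) for 30 min.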
BAZ2B inh – blocks human BAZ2B | AlphaScreen BAZ2B-H3K14Ac peptide displacement | Potency, µM (top dose mostly 114 µM), for the others: top-dose activity change, negative = inhibition, actives largely listed as inhibitors | actives 4.4% (n = 360,000); further: on the % scale 0 is the no-effect control and ±100 the full control effect; nearly all actives have a fitted effect of over 60% in size
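Protein-peptide AlphaScreen: BAZ2B 50 nM, b-H3K14Ac 50 nM, 1x PBS pH 7.4 + 0.01% Tween-20. Preincubation 30 min RT; cpd 30 min RT (top 110 uM); beads 20 min RT, light-protected.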
GLS inhibitor – blocks human kidney-isoform glutaminase activity; O94925; GLS enzymatic activity, qHTS titration; Potency, µM (top dose mostly 45.5 µM), inactives show top-dose activity change, negative = inhibition, usual class: inhibitors; actives 0.21% (n = 410,000); further: on the % scale 0 is the no-effect control and ±100 the full control effect
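Two-point fluorescence kinetic (t0, 30 min RT) for hKGA; glutamate detected via glutamate oxidase–HRP–Amplex Red. Substrate: 1 mM L-glutamine solution; buffer 45 mM KH2PO4, pH 8.2.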
G9a inh – G9a (human) methyltransferase inhibition; Potency, µM (doses to about 102 µM), inactives show top-dose activity, negative = inhibition, most hits filed as inhibitors; AID 504332; G9a H3K9 monomethylation, AlphaScreen, 2 h; Q96KQ7; actives 8.8% (n = 350,000); further: on the % scale 0 is the no-effect control and ±100 the full control effect; nearly all actives have a fitted effect of over 75% in size
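Quantitative HTS format: methyltransferase activity on a biotin-tagged H3K9 peptide is measured by AlphaScreen, using a rabbit anti-monomethyl-H3K9 antibody with streptavidin donor and anti-IgG acceptor beads. Final levels are 20 nM enzyme, 500 nM peptide, 20 uM SAM; 2 h RT.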
L3MBTL1 inh – blocks human L3MBTL1. Q9Y468. AlphaScreen L3MBTL1–H3K9me1 peptide binding. Potency, µM (doses to about 57.1 µM), for inactives: at the top dose activity, negative = inhibition, most hits filed as inhibitors. actives 0.66% (n = 230,000); further: on the % scale 0 is the no-effect control and ±100 the full control effect; nearly all actives have a fitted effect of over 60% in size
Target sequence (Q9Y468 whole entry, looked up): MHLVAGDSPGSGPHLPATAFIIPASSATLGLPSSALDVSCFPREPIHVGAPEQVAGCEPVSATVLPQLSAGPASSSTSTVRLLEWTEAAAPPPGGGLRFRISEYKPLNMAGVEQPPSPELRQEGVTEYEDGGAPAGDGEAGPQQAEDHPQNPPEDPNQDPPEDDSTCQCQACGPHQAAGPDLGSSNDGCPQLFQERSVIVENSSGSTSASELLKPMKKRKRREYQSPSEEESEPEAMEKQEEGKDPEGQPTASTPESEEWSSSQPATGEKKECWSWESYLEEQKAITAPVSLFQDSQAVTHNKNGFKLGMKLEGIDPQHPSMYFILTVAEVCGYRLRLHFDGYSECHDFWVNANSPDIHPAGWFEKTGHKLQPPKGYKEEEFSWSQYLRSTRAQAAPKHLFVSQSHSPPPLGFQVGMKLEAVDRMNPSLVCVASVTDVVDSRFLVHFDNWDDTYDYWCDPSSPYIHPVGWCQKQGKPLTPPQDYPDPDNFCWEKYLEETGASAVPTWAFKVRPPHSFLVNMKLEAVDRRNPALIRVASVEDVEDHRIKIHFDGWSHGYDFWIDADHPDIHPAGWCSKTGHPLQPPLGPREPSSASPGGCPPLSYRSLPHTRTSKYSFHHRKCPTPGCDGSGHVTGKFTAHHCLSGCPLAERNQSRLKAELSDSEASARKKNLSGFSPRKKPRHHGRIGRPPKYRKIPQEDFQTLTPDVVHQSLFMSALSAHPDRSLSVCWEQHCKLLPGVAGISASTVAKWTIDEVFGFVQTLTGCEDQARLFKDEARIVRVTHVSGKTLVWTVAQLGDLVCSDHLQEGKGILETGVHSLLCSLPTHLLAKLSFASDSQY
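L3MBTL1 50 nM + b-AHA-H3(1-15)K9me1 75 nM, 30 min RT; compound added, 30 min RT; streptavidin donor/Ni-chelate acceptor beads 10 ug/mL each final, 30 min RT dark; AlphaScreen read.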
* = called active by the depositor; ? = inconclusive; · = no result shown; ! = not active in a repeat; [ ] = remark or other dose. A selection: hits, their analogues and other compounds. The true share with any hit is near 10%. The call rests on the fitted dose curve; in most records, active means well fitted curve in the direction sought with a large enough effect; inconclusive means small, poorly fitted or top-dose-only effect, or another doubt; inactive means no such curve, though single readings can be large; an effect the other way counts as inactive or inconclusive. Potency means the concentration at half of the fitted maximal effect.

SMILES | JMJD2A Tudor inh | HP1b binding inh | BAZ2B inh | GLS inhibitor | G9a inh | L3MBTL1 inh
C=CCn1c(SCc2nc3ccccc3[nH]2)nnc1-c1ccncc1 | -9% | 22% | 2% | 14% | -4%[59 µM] | 1%
N[C@@H](CCS(=O)O)C(=O)O | · | · | · | · | 38%[59 µM] | ·
O=C(NC(=S)N1CCCCC1CO)c1cc(Br)ccc1Cl (configuration not stated) | 7.9µM* | -13% | 6% | -5% | ? | 3%
C[C@]12C=CC(=O)N[C@@H]1CC[C@@H]1C2CC[C@]2(C)C(C(=O)Nc3cc(C(F)(F)F)ccc3C(F)(F)F)CC[C@@H]12 (some centres not stated) | · | · | · | -24% | 34%[59 µM] | ·
Cc1cc(NS(=O)(=O)c2ccc(NC(=O)COc3c(C)cc(Br)cc3C)cc2)no1 | -11% | 28% | -34% | 7.9µM* | 56µM*! | ·
O=C(CN1CCN(Cc2ccccc2)CC1)c1c[nH]c2ccccc12 | 2%[11.4 µM] | 55% | -5% | -8% | 40µM* | -1%
CCOC(=O)c1cnc2ccccc2c1Nc1ccc(N2CCOCC2)cc1 | ? | -14% | ? | 2% | ? | ·
CCCC(=O)Nc1nc(-c2ccc3c(c2)OCCO3)cs1 | -11% | 22% | -21% | -6% | ? | 1%
CCCCCn1c(CCCNC(=O)c2ccccc2)nc2ccccc21 | -12% | 16% | 0% | 0% | 6%[59 µM] | ·
CCOC(=O)CN1C(=O)S/C(=C/c2cccc([N+](=O)[O-])c2O)C1=O | -11%[11.4 µM] | ? | ? | 7% | 35µM* | ·
CCCCn1nnnc1NCc1ccc(OC)c(OC)c1OC | -10% | 11% | 6% | 0% | 25% | 12%
O=C(CSc1cccc[n+]1[O-])Nc1ccc([N+](=O)[O-])cc1Cl | -1% | 42% | -13% | -2% | 56µM* | 4%
Cc1ccccc1Cn1c(=O)c2c(nc3n2CCCN3Cc2ccccc2)n(C)c1=O | ? | ? | · | 11µM* | · | ·
O=C(NCCc1csc2nc(-c3cccc(F)c3)nn12)c1ccc(Br)o1 | 2% | 17%[57 µM] | -18% | 2% | 10%[59 µM] | ·
Cc1cc(C)cc(-n2c(C)cc(C(=S)N3CCOCC3)c2C)c1 | 56µM* | ? | 45µM* | 21% | 4.5µM* | -21%
N#Cc1c(NC(=O)CSc2nnc(-c3ccco3)n2-c2ccccc2)sc2c1CCC2 | -15% | 10% | -28% | 6% | ? | ·
CCOc1ccc(Br)cc1CNCCSc1nnnn1-c1ccccc1 | -1% | 91% | 6% | -4% | 12%[59 µM] | ·
CCN(CC)C(=O)c1sc2c(c1C)c(=O)n(-c1ccccc1)c(=O)n2CC(=O)N(CC)c1cccc(C)c1 | -15% | -5% | -13% | -5% | 0%[59 µM] | ·
CSc1cccc(NC(=S)N2CCCN(Cc3cccc(Cl)c3)C2)c1 | ? | 0% | 25µM* | 12% | 5%[59 µM] | ·
COC(=O)c1ccc(CSc2nc3ccccc3c(=O)n2-c2ccccc2)o1 | -21% | 26% | -25% | 3% | 16µM* | ·
Cc1cc(C(C)(C)C)ccc1OCCn1ccnc1 | 14µM* | ? | 35µM* | 9% | 22µM* | ·
CCn1c(SCC(=O)N2CCN(c3ccc(Cl)cc3)CC2)nc2ccccc2c1=O | -32% | -19% | 50µM* | 1% | 2µM* | 1%
COc1cccc(NC(=S)NC(=O)c2cccnc2)c1 | -6% | 21% | -37% | 7% | 7.9µM* | -3%
CN(C)CCOCCOc1ccccc1-c1ccccc1 | 2.8µM* | ? | 20µM* | -1% | -34%[0.501 µM] | -4%
O=C(CSc1nc2ccc(S(=O)(=O)N3CCOCC3)cc2[nH]1)N1CCOCC1 | 79µM* | ? | -37% | -12% | 1.8µM* | ·
SMILES | JMJD2A Tudor inh | HP1b binding inh | BAZ2B inh | GLS inhibitor | G9a inh | L3MBTL1 inh
COC(=O)C1=C(C)N(Cc2ccccc2)C(=NCc2ccc(OC)cc2)N[C@H]1c1ccccc1 | ? | -7% | ? | 5% | · | 1%
NC(=S)Nc1cccc2cnccc12 | -7% | 25% | -2% | 25% | -7%[59 µM] | 9%
O=C(N/N=C/c1cccn1-c1cccc(C(=O)O)c1)Nc1ccccc1 | ? | -24% | 79µM* | 0% | -6%[59 µM] | ?
CC(=O)Nc1ccc(NC(=O)C(C)Sc2n[nH]c(-c3ccc(C)cc3)n2)cc1 (configuration not stated) | -24% | -3% | 10% | 3% | 40µM* | -2%
CC1S/C(=N/N=C/c2cccs2)NC1=O (configuration not stated) | -29% | 31% | 8% | -1% | 20% | ?
C=CC(=O)Nc1ccc(N(C)c2ccnc(Nc3ccc(N4CCN(C)CC4)cc3)n2)cc1 | 35µM* | ? | · | 43% | · | ?
CC(CNC(=O)Cc1ccc(NC(=O)N2CCSc3ncccc32)cc1)c1ccccc1 (configuration not stated) | -11% | 16% | -6% | 3% | -29%[59 µM] | ·
CCOC(=O)CSc1nc(N)c(C#N)c(-c2ccc(OCC)cc2)c1C#N | -10% | 20% | -4% | 3% | 45µM* | 9%
O=C(Nc1ccc(F)cc1)C1CCN(c2nc3ccccc3n3cccc23)CC1 | ? | -11% | ? | -9% | ? | ·
Cn1c(=O)c(-c2cccs2)nc2cnc(N3CCNCC3)nc21 | · | · | · | · | -1%[0.501 µM] | ·
Cc1ccc(C(=O)C2=C(O)C(=O)N(c3ncccn3)C2c2cccc(Cl)c2)o1 (configuration not stated) | · | · | ? | · | 10µM* | 5%
S=c1nc(-c2cccc(Cl)c2)[nH][nH]1 | 2.5µM* | 12% | -20% | -17% | 1.6µM* | ·
COc1ccc(NC(=O)C(=O)NCC(c2ccc3c(c2)OCO3)N2CCN(C)CC2)cc1 (configuration not stated) | -28% | 33% | -7% | 2% | -6%[59 µM] | ·
Cc1ccc(NC(=O)C2CCC(CNS(=O)(=O)c3ccc4c(c3)CCCC(=O)N4)CC2)cc1F (configuration not stated) | -4% | 4% | 1% | -4% | 6%[59 µM] | ·
COCCOC(=O)C1=C(C)NC(C)=C(C(=O)OC/C=C/c2ccccc2)C1c1cccc([N+](=O)[O-])c1 (configuration not stated) | · | · | · | -6% | -2%[59 µM] | ·
CCOc1ccccc1CN1CCNC(=O)C1CC(=O)NCCCn1cccn1 (configuration not stated) | -12% | 52% | ? | -4% | 79µM* | ·
Cc1ccccc1OCC(=O)Nc1ccc2c(c1)OCO2 | -19% | 43% | -5% | 3% | 46%[12.7 µM] | -5%
COc1ccc(Cc2noc(CN3CCCN(C4Cc5ccccc5C4)CC3)n2)cc1OC | -17% | 33% | ? | 0% | 40µM* | -13%
Clc1ccc(OCc2nn3c(C4CCCCC4)nnc3s2)cc1 | -25% | -21% | -1% | 2% | 8.9µM* | -3%
COc1ccc(CC(=O)n2[nH]c(=O)c3ccccc3c2=O)cc1OC | 7% | 43% | 0% | 2% | · | 10%
